Screening results: PubChem, several laboratories
Most compounds without a hit are left out; they make up all but 0.97% or so of the library.
Beta2AR agonist: human beta-2 adrenergic receptor agonism by FAP; AID 504454; P07550; hit rate 0.43% among 340,000; response, % (no concentration beside the values); Am2.2-beta2AR cells, FAP receptor internalization, flow cytometry;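 active = response above a set limit, near 3 SD of response in nonfluorescent compounds, cut at about 42% in these data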
TLR9-MyD88 block: inhibitors of human TLR9-MyD88 binding; CHO BLA complementation TLR9-MyD88, CCF4 FRET ratio; inhibition, % at 4.98 µM; Q9NR96+Q99836; hit rate 0.21% among 340,000; AID 504734;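 active = inhibition above the mean over all tested compounds plus 3 SD, cut at about 21% in these data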;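 also: 0% = DMSO only wells and 100% = clavulanate BLA inhibitor control wells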
NOD2 RIPK2 PPI: inhibitors of human NOD2-RIPK2 interaction | hit rate 0.38% among 360,000 | inhibition, % at 4.98 µM | AID 624267 | CHO BLA complementation NOD2-RIPK2, CCF4 ratio; in the data active = inhibition above about 21%;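 also: 0% = vehicle only and 100% = reference blocker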
Target sequence (O43353 whole entry, looked up): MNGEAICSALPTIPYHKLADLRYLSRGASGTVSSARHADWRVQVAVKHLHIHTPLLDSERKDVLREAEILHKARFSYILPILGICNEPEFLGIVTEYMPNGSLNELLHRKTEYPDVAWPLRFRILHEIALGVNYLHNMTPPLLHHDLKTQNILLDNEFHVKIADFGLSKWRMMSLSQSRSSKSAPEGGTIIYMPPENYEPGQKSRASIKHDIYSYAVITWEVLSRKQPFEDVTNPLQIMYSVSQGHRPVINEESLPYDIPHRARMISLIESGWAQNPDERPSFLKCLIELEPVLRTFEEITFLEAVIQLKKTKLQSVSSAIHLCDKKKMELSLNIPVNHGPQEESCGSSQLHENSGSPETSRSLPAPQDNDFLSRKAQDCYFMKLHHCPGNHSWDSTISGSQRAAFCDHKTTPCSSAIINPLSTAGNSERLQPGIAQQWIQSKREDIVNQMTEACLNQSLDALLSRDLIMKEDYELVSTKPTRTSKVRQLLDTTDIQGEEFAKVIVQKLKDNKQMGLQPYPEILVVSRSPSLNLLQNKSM
TLR4-MyD88 BLA: TLR4-MyD88 interaction inhibition in cells; O00206+Q99836; HeLa CL3-4 TLR4/MyD88 BLA complementation, FRET ratio; inhibition, % at 8.4 µM; hit rate 0.18% among 200,000; AID 861; in the data active = inhibition above about 25%;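 also: 0% = vehicle and 100% = reference inhibitor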
NTR1 agonist: NTR1 (human) agonism; P30989; NTR1-U2OS beta-arrestin-GFP spot imaging, agonist mode; AID 493036; hit rate 0.17% among 330,000; activation, % at 20 µM;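 active = activation at or above 40% of the spot to cytoplasm intensity ratio, with at least 20 cells analyzed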;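 also: 0% = DMSO without peptide and 100% = 100 nM NTR1 peptide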
Bfl-1 A1 inh: inhibitors of the anti-apoptotic protein A1, read as caspase activation; hit rate 0.066% among 330,000; MEF A1-2A-BIM cells, Caspase-Glo 3/7 luminescence, 3 h; percent of clofoctol response, vehicle zero; caspase activation, % (concentration not given with the values);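 active = over half of replicate activation scores above 10%, or exactly half above 10 with the replicate mean above 10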
TLR9-MyD88 conf: TLR9-MyD88 interaction inhibition, confirmation. shares compounds with TLR9-MyD88 block. hit rate 51% among 680. inhibition, % at 4.98 µM. CHO TLR9/MyD88 BLA complementation, CCF4 FRET ratio;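 active = mean inhibition across three repeats above about 21% taken from the earlier screen, limit read from the data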;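 also: blue over green emission ratio reports constitutive TLR9 MyD88 association via BLA complementation; 0% = DMSO vehicle wells and 100% = clavulanate BLA inhibitor wells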
BLA counter-1: beta-lactamase reporter inhibition, counter-screen artifact; CHO-BLA cells, CCF4 FRET ratio, BLA reporter; hit rate 7% among 680; shares compounds with TLR9-MyD88 block; inhibition, % at 4.98 µM;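 active = mean inhibition above a 50% cutoff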;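 also: counterscreen of TLR9-MyD88 hits on CMV-driven BLA in CHO-K1 cells; 0% = DMSO alone and 100% = clavulanate blocking BLA; higher means less blue over green ratio so more BLA blockade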
TLR9 CHO cytotox: counter-screen for TLR9-MyD88 inhibitors: cytotoxicity in CHO cells | hit rate 39% among 680 | luminescence | AID 588336 | shares compounds with TLR9-MyD88 block | inhibition, % at 4.98 µM; in the data active = inhibition above about 11%
NOD2 RIPK2 conf: NOD2-RIPK2 interaction inhibition confirmed; inhibition, % at 4.98 µM; CHO cells, NOD2-RIPK2 BLA complementation, CCF4 FRET; shares compounds with NOD2 RIPK2 PPI; AID 624370; hit rate 70% among 1,200;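 active = mean inhibition across replicates above a set limit taken from the earlier primary screen, cut at about 21% in these data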;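 also: 0% = DMSO-only wells and the high end = clavulanate BLA-blocked wells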
BLA counter-2: hits BLA reporter in NOD2-RIPK2 inhibitor counterscreen; shares compounds with NOD2 RIPK2 PPI; CHO BLA reporter, CCF4 FRET ratio; inhibition, % at 4.98 µM; hit rate 57% among 1,200; AID 624371;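 active = mean inhibition above the low-control mean inhibition plus three low-control SD, cut at about 11% in these data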;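 also: 0% = DMSO only wells and 100% = clavulanate high control wells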
* hit, by the source's call.

How did CC(NC(=O)/C(C#N)=C/c1ccc([N+](=O)[O-])o1)c1ccccc1 (stereo not given) do in these assays?
Beta2AR agonist: 18; TLR9-MyD88 block: 21*; NOD2 RIPK2 PPI: 52*; NTR1 agonist: -1; Bfl-1 A1 inh: 0; TLR9-MyD88 conf: 36*; BLA counter-1: 19; TLR9 CHO cytotox: 99*; NOD2 RIPK2 conf: 51*; BLA counter-2: 34*

Results for CC(=O)OCCNc1cc(Sc2nc3ccccc3[nH]2)c2nonc2c1[N+](=O)[O-] ?
Beta2AR agonist: 26; TLR9-MyD88 block: 56*; NOD2 RIPK2 PPI: 89*; TLR4-MyD88 BLA: 9; Bfl-1 A1 inh: 1; TLR9-MyD88 conf: 60*; BLA counter-1: 3; TLR9 CHO cytotox: 99*; NOD2 RIPK2 conf: 90*; BLA counter-2: 38*

How did CCOC(=O)C1=C(CSc2nc(-c3ccccc3)ccc2C#N)OC(N)=C(C#N)C1c1ccccc1 (stereo not given) do in these assays?
Beta2AR agonist: -22; TLR9-MyD88 block: 32*; NOD2 RIPK2 PPI: 36*; TLR4-MyD88 BLA: 19; NTR1 agonist: -2; Bfl-1 A1 inh: 0; TLR9-MyD88 conf: 6; BLA counter-1: 6; TLR9 CHO cytotox: 20*; NOD2 RIPK2 conf: 25*; BLA counter-2: 25*

Results for CCCCN(C)CC(O)Cn1cc(/C=C/C(=O)c2ccc(OCC)cc2)c2ccccc21 (stereo not given) ?
NTR1 agonist: 19; Bfl-1 A1 inh: 0

Results for O=C(c1ccccc1)c1ccccc1N1C(=O)C=CC1=O ?
Beta2AR agonist: -16; TLR9-MyD88 block: 33*; NOD2 RIPK2 PPI: 70*; NTR1 agonist: -2; Bfl-1 A1 inh: -2; TLR9-MyD88 conf: 26*; BLA counter-1: 5; TLR9 CHO cytotox: 96*; NOD2 RIPK2 conf: 69*; BLA counter-2: 16*

How did CC1=NC(C)(C)Cc2c(C)cccc21 do in these assays?
Beta2AR agonist: 7; TLR9-MyD88 block: -6; NOD2 RIPK2 PPI: -7; TLR4-MyD88 BLA: 4; NTR1 agonist: 0; Bfl-1 A1 inh: -2

Results for Cc1ccccc1Oc1cc(-n2ncc(Cl)c(Cl)c2=O)ncn1 ?
Beta2AR agonist: 26; TLR9-MyD88 block: 35*; NOD2 RIPK2 PPI: 26*; TLR4-MyD88 BLA: -8; Bfl-1 A1 inh: -1; TLR9-MyD88 conf: 38*; BLA counter-1: 24; TLR9 CHO cytotox: 99*; NOD2 RIPK2 conf: 76*; BLA counter-2: -3

How did Cc1ccc(SC(C)C(=O)Nc2ccc(S(=O)(=O)N3CCOCC3)cc2)cc1 (stereo not given) do in these assays?
Beta2AR agonist: -1; TLR9-MyD88 block: -6; NOD2 RIPK2 PPI: 5; TLR4-MyD88 BLA: -3; NTR1 agonist: 6; Bfl-1 A1 inh: 0

How did O=C(NCc1ccccn1)C1CCN(S(=O)(=O)c2cccs2)CC1 do in these assays?
Beta2AR agonist: 1; TLR9-MyD88 block: -1; NOD2 RIPK2 PPI: -7; TLR4-MyD88 BLA: 4; NTR1 agonist: 0; Bfl-1 A1 inh: 0

How did COCCn1c(C)nnc1SCC(=O)Nc1ccccc1[N+](=O)[O-] do in these assays?
Beta2AR agonist: -1; TLR9-MyD88 block: 4; NOD2 RIPK2 PPI: 4; TLR4-MyD88 BLA: 4; NTR1 agonist: 0; Bfl-1 A1 inh: 0

What do the screens show for `O=C1NC(Cc2ccccc2)C(=O)Nc2ccc(Br)cc21` (stereo not given)?
Beta2AR agonist: -3; TLR9-MyD88 block: -4; NOD2 RIPK2 PPI: -9; NTR1 agonist: 0; Bfl-1 A1 inh: 1

Results for CN1C(=O)c2c(sc3c2CC(C)(C)SC3)N2CCN=C12 ?
Beta2AR agonist: -3; TLR9-MyD88 block: 5; NOD2 RIPK2 PPI: -8; NTR1 agonist: 2; Bfl-1 A1 inh: 0

What do the screens show for `Cn1c(SCC(=O)Nc2ccccc2F)nnc1-c1cccs1`?
Beta2AR agonist: -14; TLR9-MyD88 block: -2; NOD2 RIPK2 PPI: 5; NTR1 agonist: 1; Bfl-1 A1 inh: 0

What do the screens show for `Cc1ccc(/C=C2\Oc3c(ccc(O)c3CN3CCN(CCO)CC3)C2=O)cc1`?
Beta2AR agonist: 8; TLR9-MyD88 block: 22*; NOD2 RIPK2 PPI: 28*; TLR4-MyD88 BLA: 17; NTR1 agonist: 0; Bfl-1 A1 inh: 0; TLR9-MyD88 conf: 10; BLA counter-1: 8; TLR9 CHO cytotox: -1; NOD2 RIPK2 conf: 24*; BLA counter-2: 28*

What do the screens show for `Cc1ccc(NCC(=O)Nc2ccc(Br)cc2)cc1C`?
Beta2AR agonist: -3; TLR9-MyD88 block: -9; NOD2 RIPK2 PPI: -8; NTR1 agonist: 1; Bfl-1 A1 inh: 0

Results for O=C(c1cc(Cl)cc(Cl)c1)N1CCN(c2cc(C(F)(F)F)nc3ccccc23)CC1 ?
Beta2AR agonist: 11; NOD2 RIPK2 PPI: -9; NTR1 agonist: 3; Bfl-1 A1 inh: 0

How did O=C(Sc1cccc2cccnc12)c1ccccc1Br do in these assays?
Beta2AR agonist: 2; TLR9-MyD88 block: 24*; NOD2 RIPK2 PPI: 39*; NTR1 agonist: 8; Bfl-1 A1 inh: 0; TLR9-MyD88 conf: 22*; BLA counter-1: 15; TLR9 CHO cytotox: 98*; NOD2 RIPK2 conf: 41*; BLA counter-2: 17*

How did CC(=O)OCCCNc1cc(Sc2nc3ccccc3s2)c2nonc2c1[N+](=O)[O-] do in these assays?
Beta2AR agonist: -242; TLR9-MyD88 block: 1; NOD2 RIPK2 PPI: -7; TLR4-MyD88 BLA: 15; NTR1 agonist: 3; Bfl-1 A1 inh: inconclusive

How did COc1ccc(CNCCC(c2ccccc2)c2ccc(OC(C)C)cc2)cc1OC (stereo not given) do in these assays?
Beta2AR agonist: 35; TLR9-MyD88 block: 0; NOD2 RIPK2 PPI: 12; NTR1 agonist: 8; Bfl-1 A1 inh: 0

Results for COc1ccc(C2=CC(c3ccc(OC)c(OC)c3)n3nnnc3N2)c(OC)c1 (stereo not given) ?
Beta2AR agonist: -6; TLR9-MyD88 block: 39*; NOD2 RIPK2 PPI: 44*; TLR4-MyD88 BLA: 4; NTR1 agonist: -1; Bfl-1 A1 inh: 0; TLR9-MyD88 conf: 21*; BLA counter-1: 26; TLR9 CHO cytotox: 8; NOD2 RIPK2 conf: 3; BLA counter-2: 7

What do the screens show for `Cc1cc(=O)oc2c3c(cc(OCC(=O)NC4CC4)c12)OC(C)(C)CC3`?
Beta2AR agonist: -20; TLR9-MyD88 block: -6; NOD2 RIPK2 PPI: -6; NTR1 agonist: 1; Bfl-1 A1 inh: 1

What do the screens show for `CCCN1C(=O)/C(=C/c2ccc(C)s2)SC1=Nc1ccc(OC)cc1`?
Beta2AR agonist: 1; TLR9-MyD88 block: 4; NOD2 RIPK2 PPI: 2; TLR4-MyD88 BLA: -2; NTR1 agonist: 5; Bfl-1 A1 inh: -1
